CASP6 VEID inh – caspase-6 (human) enzyme inhibition; P55212; inhibition, % at 12.5 µM; purified caspase-6, Z-VEID-R110 cleavage fluorescence; 0.53% of 350,000 active; AID 686996;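 active means mean inhibition across replicates at least about 35%, with every replicate also reaching that limit, limit read from the data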;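 further: 0% = median of neutral control wells and 100% = no fluorescence left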
NSD2 inh – inhibitors of human histone methyltransferase NSD2 | O96028 | NSD2 peptide methylation, AlphaScreen, 120 min | inhibition, % at 12.5 µM | 0.54% of 310,000 active; in the data active means inhibition above about 50%
AF4-AF9 inh – inhibitors of human MLL-AF4/AF9 interaction | P42568 | AlphaScreen, biotin-AF4 peptide binding to FLAG-AF9 | inhibition, % at 10 µM | 0.47% of 350,000 active;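 active means every replicate reaching a set inhibition limit, whatever the replicate mean, cut at about 25% in these data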;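 further: 0% = plate neutral control median and 100% = total signal loss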
Target sequence (P42568 whole entry, looked up): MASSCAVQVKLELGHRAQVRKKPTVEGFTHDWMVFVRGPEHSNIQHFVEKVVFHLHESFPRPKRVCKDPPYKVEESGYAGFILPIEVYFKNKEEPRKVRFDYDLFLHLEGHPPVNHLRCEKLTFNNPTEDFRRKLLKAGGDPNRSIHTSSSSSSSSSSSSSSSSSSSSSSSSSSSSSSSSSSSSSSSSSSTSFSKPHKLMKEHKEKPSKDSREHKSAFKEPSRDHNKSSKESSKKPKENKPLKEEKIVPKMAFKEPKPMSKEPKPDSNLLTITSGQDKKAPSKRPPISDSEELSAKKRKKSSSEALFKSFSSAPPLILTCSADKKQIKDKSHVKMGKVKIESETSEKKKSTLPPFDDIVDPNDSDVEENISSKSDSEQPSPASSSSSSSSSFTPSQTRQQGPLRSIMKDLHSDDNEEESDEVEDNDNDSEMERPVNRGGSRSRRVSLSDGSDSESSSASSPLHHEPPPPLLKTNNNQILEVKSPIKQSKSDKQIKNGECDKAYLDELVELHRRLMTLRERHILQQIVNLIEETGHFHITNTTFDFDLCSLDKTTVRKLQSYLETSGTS
miR-122 sensor – miR-122 inhibition in Huh7 cells | 0.3% of 340,000 active | Huh7 miR-122 Renilla luciferase sensor, 48 h; neutral wells = 0, positive control = 100 | activation (reporter increase), % at 12.5 µM;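 active means mean replicate activation score at least 90 and every replicate individually at or above 90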;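 further: higher luciferase means less miR-122 activity so hits act as miR-122 inhibitors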
RAD52 anneal inh – blocks human RAD52 DNA annealing. P43351. recombinant RAD52 DNA annealing, FRET fluorescence. inhibition, % at 18.7 µM. 0.46% of 360,000 active. AID 651710;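 active means every replicate showing at least 50% inhibition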
* hit, by the source's call; i = inactive; x = no result given; [ ] = dose if it differs, or a comment. This is a sample that favours compounds with a hit; in the whole collection about 1.5% have one here.

SMILES | CASP6 VEID inh | NSD2 inh | AF4-AF9 inh | miR-122 sensor | RAD52 anneal inh
CCN(CC)CCOC(=O)/C=C/c1ccccc1 | 4 | 1 | -3 | x | 9
COc1ccc2c3c(n(C)c2c1)[C@@H](CO)N(C(C)=O)CC31CN(Cc2ccccc2OC)C1 | x | x | -1 | x | 20
C[C@@H]1CCCCO[C@H](CN(C)CC2CC2)[C@H](C)CN([C@@H](C)CO)C(=O)c2cc(NC(=O)Nc3ccc4c(c3)OCO4)ccc2O1 | -1 | x | 34* | -2[16.7 µM] | 55*
C[C@@H]1CCCCO[C@@H](CN(C)Cc2ccccc2)[C@H](C)CN([C@H](C)CO)C(=O)c2cc(NS(=O)(=O)c3ccc(Cl)cc3)ccc2O1 | -1 | x | 9 | -12[16.7 µM] | 61*
COc1ccc(-c2cc(C)no2)cc1S(=O)(=O)Nc1cccc(C)c1 | 6 | 0 | -7 | 117* | -2
O=C(NN=Cc1ccc(F)c(F)c1)c1ccc(NS(=O)(=O)c2cccs2)cc1 | 4 | 0 | 33* | x | -12
O=C(O)c1cc(-c2ccco2)nn1-c1cccc(Cl)c1 | 46* | 29 | 1 | x | -29
COc1ccccc1NC(=O)N1CCCCN2[C@H](C1)[C@@H](c1ccc(C#CC3CC3)cc1)[C@@H]2CO | 2 | x | 11 | x | -18
C[C@@H]1CN([C@H](C)CO)C(=O)c2cc(N(C)C)ccc2O[C@@H](C)CCCCO[C@H]1CN(C)Cc1ccncc1 | x | x | x | 6[16.7 µM] | x
COCOc1cc(O)c2c(=O)c(OCOC)c(-c3ccc(OCOC)c(OCOC)c3)oc2c1 | 51* | x | 16 | 0 | 5
O=c1c(-c2ccccc2Cl)coc2c(CN3CCCCC3)c(O)ccc12 | -4 | 39 | 1 | -6 | -22
O=C1C(Cl)=C(NCc2cccnc2)C(=O)c2ccccc21 | 87* | 48 | 5 | x | -5
COc1ccc(S(=O)(=O)Nc2cccc3c2O[C@H](CN(C)Cc2ccc(C(=O)Nc4ccccc4N)cc2)[C@@H](C)CN([C@@H](C)CO)C3=O)cc1 | x | x | x | x | 7
COc1cc(/C=C/C=C2/CC/C(=C/C=C/c3ccc(O)c(OC)c3)C2=O)ccc1O | 52* | 1 | 4 | 6 | -38
CNC(=O)C[C@H]1CC[C@H]2[C@H](COc3ccc(NC(=O)Nc4cccc(Cl)c4)cc3C(=O)N2C)O1 | 2 | x | -1 | -3[16.7 µM] | 0
COc1ccc(NC(=O)/C(C#N)=C\c2ccc(Br)o2)cc1 | 45* | -2 | -1 | x | -19
CNC(=S)N(CCc1cccc(C)c1)Cc1cc2cc(OC)c(OC)cc2[nH]c1=O | 1 | x | 8 | x | -15
CCC(=O)N1C[C@@H](C)[C@@H](OC)CN(C)C(=O)c2ccc(NC(=O)c3cc(C)on3)cc2OC[C@@H]1C | x | x | x | -27[16.7 µM] | x
C[n+]1c2n(c3ccccc31)N=C(c1ccc(-c3ccccc3)cc1)CS2 | 0 | 23 | 19 | x | 71*
O=[N+]([O-])c1ccc(N2CCCC2)cc1N1CCCC1 | x | 53* | x | 0 | x
C[C@@H]1CCCCO[C@@H](CN(C)S(=O)(=O)c2ccccc2)[C@H](C)CN([C@@H](C)CO)C(=O)c2cc(NS(=O)(=O)c3cn(C)cn3)ccc2O1 | 1 | x | 3 | -5[16.7 µM] | -5
C[C@@H]1CN([C@@H](C)CO)C(=O)c2cc(NS(=O)(=O)c3cccs3)ccc2O[C@@H](C)CCCCO[C@@H]1CN(C)Cc1ccccc1 | 0 | x | 5 | -1[16.7 µM] | -15
COc1ccc(NC(=O)N2CCCCN3[C@H](C2)[C@@H](c2ccc(C#Cc4ccccc4)cc2)[C@@H]3CO)cc1 | -2 | x | -8 | -10[16.7 µM] | 82*
COC(=O)C1=C(O)/C(=C\c2ccc(CNS(=O)(=O)c3ccc(Cl)cc3)o2)N=C1C | 49* | -2 | 3 | x | -56
CCOc1ccc(N(CC(=O)Nc2cc(Cl)ccc2C)S(C)(=O)=O)cc1 | 57* | -3 | -5 | 6 | -8
SMILES | CASP6 VEID inh | NSD2 inh | AF4-AF9 inh | miR-122 sensor | RAD52 anneal inh
O=C(C[C@@H]1C=C[C@@H](NC(=O)Nc2ccc3c(c2)OCO3)[C@@H](CO)O1)NCc1ccc2c(c1)OCO2 | -4 | x | -2 | x | -15
O=C1OC(c2ccc(Cl)cc2)=N/C1=C\C=C\c1ccco1 | 64* | 0 | 0 | x | -22
CCOC(=O)C(C)N1C(=O)S/C(=C\c2ccc(-c3ccccc3C(=O)O)o2)C1=O (configuration not stated) | 60* | 49 | 0 | -1 | -119
CC(C)NC(=O)N(C)C[C@H]1Oc2ccc(NS(C)(=O)=O)cc2C(=O)N([C@@H](C)CO)C[C@H]1C | -3 | x | -1 | -5[16.7 µM] | -1
Nc1[nH]n(-c2ccccc2)c(=O)c1N=Nc1ccc2c(c1)OCO2 | x | 11 | -35 | -3 | -3
CCC(C)(C)n1nnnc1C(c1cc2ccc(OC)cc2[nH]c1=O)N1CCc2ccccc2C1 (configuration not stated) | x | -1 | x | -3 | x
COc1cc(-c2nnc(COC(=O)c3ccc(C)o3)o2)cc(OC)c1OC | 35* | 0 | -2 | 0 | -4
O=C(CCCCC(=O)NCCc1ccccc1)NCCc1ccccc1 | -3 | 11 | -10 | 0 | 7
COc1ccccc1N/C(=N/S(=O)(=O)c1ccc(C)cc1)c1ccccc1 | 1 | 9 | -4 | 135* | 3
Cc1ccccc1S(=O)(=O)NCC[C@H]1CC[C@H](NC(=O)C2CC2)[C@H](CO)O1 | -3 | x | 1 | x | 2
CN1CCN(/N=C/c2ccc(-c3ccc([N+](=O)[O-])cc3Cl)o2)CC1 | -3 | 38 | 36* | x | 1
O=C(Nc1ccccc1)N1CCCCN2[C@H](C1)[C@H](c1ccc(-c3ccccc3F)cc1)[C@@H]2CO | 3 | x | 0 | -2[16.7 µM] | -1
CCCNC(=O)N1CC2(CN(Cc3ccc(OC)cc3)C2)c2c(n(C)c3cc(OC)ccc23)[C@H]1CO | x | x | 36* | x | x
COCC(=O)Nc1ccc2c(c1)OC[C@@H](C)N(C(=O)c1ccccc1)C[C@@H](C)[C@H](OC)CN(C)C2=O | x | x | -2 | -21[16.7 µM] | -13
S=C(NC1CC1)SCc1ccco1 | 53* | -2 | 0 | -4 | -15
Cc1ccc(S(=O)(=O)Nc2ccc3c(c2)C(=O)N([C@@H](C)CO)C[C@H](C)[C@H](CN(C)C(=O)Nc2ccc(F)cc2)OCCCC[C@@H](C)O3)cc1 | -1 | x | -2 | 94*[16.7 µM] | 5
COc1ccc(N2CCN(CCCNC(=O)c3cc4sccc4n3C)CC2)cc1 | -8 | 11 | 28* | -4 | -18
COCC#Cc1ccc([C@@H]2[C@@H](CO)N3CCCCN(C(=O)CN(C)C)C[C@@H]23)cc1 | -1 | x | -2 | 9[16.7 µM] | -10
Cc1ccc(S(=O)(=O)NC(C(=O)Oc2ccc3ccc(=O)oc3c2)c2ccccc2)cc1 (configuration not stated) | x | -4 | x | 4 | x
CC(C)CC(=O)Nc1cccc(-c2nc3ccccc3[nH]2)c1 | 3 | 2 | -1 | 158* | -1
C[C@@H](NC(=O)C[C@H]1CC[C@H](NC(=O)C2CC2)[C@@H](CO)O1)c1ccccc1 | 0 | x | -2 | x | 2

Compound activity deposited in PubChem by Broad Institute.
